Cycloheximide cs: counter-screen hit for Shiga toxin inhibitors, cycloheximide | max response, % | cell reporter, cycloheximide protein synthesis inhibition counterscreen | 300,000 tested, 12% active | AID 2314; in the data active = max response mostly above about 13%, no sharp cut-off; inactive = mostly below about 14%; note: read at 38.3 µM for the half of the compounds with a filed dose; 0% is about no effect
Pf growth 96h: P. falciparum growth inhibition at 96 hours | Potency, µM (series often up to 28.7 µM), inactives show at the top dose activity change, negative = inhibition, most hits filed as inhibitors | 320,000 tested, 6.9% active | P. falciparum luciferase reporter growth, 96 h; note: potency is the fitted concentration of half-maximal effect; % is set by controls: 0 for no effect and ±100 for the full control effect
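Readout is luminescence from an integrated firefly luciferase in P. falciparum. Red cells, 2% hematocrit and 0.05% parasitemia final, were cultured with compound through two parasite generations (96 hours) at 37 C, 5% CO2.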
Pf growth 48h: inhibits P. falciparum growth in the first generation, 48 h. P. falciparum luciferase growth in erythrocytes, 48 h. Potency, µM (highest dose often 28.7 µM), without a hit: at the highest dose activity change, negative = inhibition, most hits filed as inhibitors. 310,000 tested, 5.9% active. AID 504832; note: potency is the fitted concentration of half-maximal effect; % is set by controls: 0 for no effect and ±100 for the full control effect
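Firefly luciferase activity from engineered P. falciparum reports growth; inhibitors lower the luminescent signal. Cultures contained 2% hematocrit erythrocytes at 0.1% final parasitemia.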
Shiga toxin inh: Shiga toxin inhibition; Vero cells, Shiga toxin protein synthesis inhibition reporter; inhibition, % at 38.7 µM; 290,000 tested, 9.2% active; AID 2315; in the data active = inhibition mostly above about 28%, no sharp cut-off; inactive = mostly below about 43%; note: 0% is about no effect
* hit, by the source's call; ? = inconclusive; . = no result given. In the library only some 21% were active in any assay of this set; here they are far more common. Unless noted, calls come from the whole dose curve; as a rule, active = well fitted inhibition curve with a large enough effect; inconclusive = small, poorly fitted or top-dose-only effect, or another doubt; inactive = no such curve, though single readings can be large or run the other way.

SMILES	Cycloheximide cs	Pf growth 96h	Pf growth 48h	Shiga toxin inh
Cn1c(CC(=O)Nc2ccc(Cl)c(Cl)c2)n[nH]c1=S	-2	0.074µM*	-3%	-19
CC1C(=O)N2CCCc3cc(NC(=O)C(=O)NCc4ccc5c(c4)OCO5)cc1c32 (configuration not stated)	.	7.4µM*	8.3µM*	.
CC(NC(=S)NC1CCCCC1)C(c1cccs1)N1CCOCC1 (configuration not stated)	-3	8.3µM*	?	-3
COc1ccc(N2CC(C(=O)Nc3ccc(S(=O)(=O)N4CCCCC4)cc3)CC2=O)cc1 (configuration not stated)	-4	-22%	?	-7
Cc1csc2nc(SCC(=O)Nc3ccccc3F)[nH]c(=O)c12	1	52%	-5%	-13
CCOc1ccc(NC(=O)[C@H](Cc2ccccc2)NC(=O)C2CCNCC2)cc1	-3	?	-3%	29
COC(=O)Cc1ccc(O)c(N)c1	-1	1.9µM*	?	6
Cc1ccc(NC(=O)C2CCCN(c3ncccn3)C2)cc1C (configuration not stated)	29*	?	35%	99*
c1ccc(N2CCN(Cc3ccnc4ccccc34)CC2)cc1	1	-2%	-17%	-2
COc1ccc(-c2c(C)nn3c(N)c(-c4ccccc4)cnc23)cc1OC	18*	-12%	?	88
COc1cccc(C(=O)Nc2ncc3c(n2)CC(C)(C)CC3=O)c1	-2	15%	31%	0
CC(=O)Nc1ccc(-c2cn3c(n2)SCC3)cc1	32*	84%	81%	28
COc1cccc(/C(C)=N/NC(=O)c2cc(-c3cccnc3)nc3ccccc23)c1	1	?	?	-10
CCC(C)NS(=O)(=O)c1cccs1 (configuration not stated)	-1	-13%	4%	-9
CC(NC(=O)Nc1ccccc1)C(c1ccccc1)N1CCOCC1 (configuration not stated)	2	-1%	2%	18
O=C(NCc1n[nH]c(=S)n1-c1ccc([N+](=O)[O-])cc1)c1ccc(S(=O)(=O)N2CCOCC2)cc1	8	6.6µM*	6%	20
CCN(CC)S(=O)(=O)c1cccc(NC(=O)C(=O)c2c(-c3ccccc3)cc3ccccn23)c1	-7	7.4µM*	.	-12
Cc1ccc(Cn2nnc3c(=O)n(Cc4ccccc4C)cnc32)cc1	-2	3%	1%	1
Cc1ccc(NC(=S)NC2CC3CCC(C2)N3Cc2ccco2)c(C)c1 (configuration not stated)	4	?	7%	-12
O=C(CSC(=S)N1CCSCC1)c1ccccc1	27*	147%	440%	93*
Cc1ccc(CCC(=O)Nc2ccc(C)c(C)c2)o1	19*	37%	38%	17
Cc1cc(C)n(-c2nc(NCCCO)c3c4c(sc3n2)CCCC4)n1	18*	58%	.	43
CC1=CSC2=NC(=O)/C(=C/c3cccc(OC(=O)c4ccco4)c3)C(=N)N12	11	-15%	12%	34*
CC(NC(=O)CCSCc1ccccc1F)c1ccccc1 (configuration not stated)	58*	?	16%	65*
Cc1cccc(N2CC(C(=O)Nc3nnc(SCC(=O)NCC4CCCO4)s3)CC2=O)c1 (configuration not stated)	-1	-8%	?	-10
SMILES	Cycloheximide cs	Pf growth 96h	Pf growth 48h	Shiga toxin inh
COc1ccc(Cl)cc1C(=O)O/N=C(\N)c1ccc(Cl)cc1	8	?	-26%	6
c1coc(C2Nc3ccccc3-c3nc4ccccc4n32)c1 (configuration not stated)	31*	23%	72%	63*
COc1ccc(/C=N/Nc2nncc3ccccc23)c(OC)c1	51*	212%	233%	106*
Cc1nc2cc(N)ccc2n1C1CCCCC1	10	96%	-5%	-12
CCCC(c1nnnn1CCC(C)C)N1CCC(C(N)=O)CC1 (configuration not stated)	-7	9.3µM*	12µM*	27
CC(=O)Nc1cccc(NC(=O)c2ccc(Br)cc2)c1	27*	?	184%	48
CC(=O)/C=C/n1c(=S)oc2ccccc21	32*	-81%	?	35
Cc1cc(C)nc(SCC(=O)c2ccc3c(c2)OCCO3)n1	26*	?	-21%	-1
O=C(OCc1csc(-c2ccccc2)n1)c1ccc(O)cc1	37*	199%	108%	116*
Cc1ccc(C(=O)c2ccccc2C(=O)O)c(O)c1	-4	-18%	.	-13
CC1=C(C(=O)Nc2ccc(C(=O)NCCCN3CCCCC3)cc2)SCCO1	-9	?	6%	19
COCCn1c(-c2ccc(OC)cc2)nc2ccccc21	16*	?	.	-1
COc1ccccc1-c1nc(-c2ccccc2)[nH]c(=O)c1C#N	6	-7%	13%	15
CSc1n[nH]c(NCc2ccc(C)cc2)n1	40*	214%	247%	72*
CCOC(=O)c1cnc(SCC(=O)c2ccc3c(c2)OCCO3)nc1N	28*	-1%	12%	104*
COc1ccc(C2c3cc(OC)c(OC)cc3CCN2C(=O)c2ccccc2Br)cc1OC (configuration not stated)	-2	?	12µM*	-10
CN(C)c1ccc(NC(=O)Nc2cccc(Cl)c2)cc1	31*	14%	4%	50*
Cc1cc(C(=O)COC(=O)c2ccccc2NCCO)c(C)n1CC1CCCO1 (configuration not stated)	89*	-57%	-6%	112*
O=C(NCCOc1ccc(Cl)cc1)C1CC(=O)N(c2ccc3c(c2)OCCO3)C1 (configuration not stated)	.	?	-28%	.
COc1ccc(NC(=O)N2CCCC(c3nc(-c4ccc(OC)cc4)no3)C2)cc1 (configuration not stated)	40*	19%	44%	55
COc1cc(CCN2C(=O)c3cccc4cccc(c34)C2=O)c(S(=O)(=O)NCCO)cc1OC	0	?	?	30
Cc1ccccc1C(=O)Nc1nnc(SC(C)C)s1	30*	222%	102%	78
CC(N=C1NS(=O)(=O)c2ccccc21)C(=O)NCCCc1ccccc1 (configuration not stated)	0	14%	-26%	5
Cc1cccc(/C=N\Nc2nnc(-c3ccccc3)c(=O)[nH]2)c1	-1	-1%	-9%	-10
COc1ccc(-c2noc(C3CCCN(C(=O)Nc4ccccc4)C3)n2)cc1 (configuration not stated)	-4	3%	3%	-13
SMILES	Cycloheximide cs	Pf growth 96h	Pf growth 48h	Shiga toxin inh
O=C(CCC1CCCN(C(=O)c2ccc3cc[nH]c3c2)C1)NCc1ccc(F)c(F)c1 (configuration not stated)	29*	?	?	30*
O=C(COC(=O)c1ccc([N+](=O)[O-])s1)Nc1ncc(C(F)(F)F)cc1Cl	3	15%	9%	-4
CCOP(=O)(c1ccccc1)c1nc(-c2ccccc2Cl)oc1N1CCCCC1 (configuration not stated)	3	?	6.6µM*	10
O=S(=O)(c1ccc(F)cc1)c1nc(-c2ccccc2F)oc1N1CCCCC1	11	.	?	22
CCOC(=O)c1[nH]c2ccc(OC)cc2c1NC(C)=O	-5	23%	.	-19
CC(C)c1ccc(NC(=O)Cn2c(=O)oc3ccccc32)cc1	24	218%	-25%	32*

Source: PubChem BioAssay
